According to ChEMBL document CHEMBL3988442, “University of Dundee, Small-Polar-MMV Screening Library” (2021):
The whole screen tested about 48,000 compounds, of which about 13,000 (27%) showed an effect of 50% or more. The list shows a part of the results.

These compounds were tested on Wolbachia pipientis (assay: Anti-Wolbachia Cell-Based Screen). Details: 5 µM.
Assay type: functional
Set-up: scale not given: in the data most compounds retested in dose-response had high values

SMILES | Percent Effect [%]
CN(Cc1nc(CC2CC2)no1)CC1Cc2ccccc2O1 (stereo not drawn) | 1.11
CC(C)(CO)Nc1cc(-c2cn[nH]c2)ncn1.Cl | 116.8
O=C(O)C(F)(F)F.O=C1CC2(CCCCN2C(=O)c2ccco2)CN1c1cccnc1 (stereo not drawn) | 3.429
Cc1ccccc1C1CCN(C(=O)CCNC(=O)C(C)(C)C)C1 (stereo not drawn) | -3.334
O=C(O)C(F)(F)F.O=C(O)c1cc2c(nc1-c1ccsc1)CCN(C(=O)C1CC1)CC2 | -4.061
CC(=O)N1CCc2c(nc(-c3cccnc3)nc2N(C)CC(O)CO)C1 (stereo not drawn) | -2.171
CNC(=O)NC(=O)CCN1CCN(c2ccc(C(=O)OC)cc2)CC1C (stereo not drawn) | 121.7
COCCCc1nc(-c2ccc(S(=O)(=O)N3CCCC3)cc2)cs1 | 23.72
Cn1cc(CNc2cnn(CCO)c2)c(-c2ccncc2)n1 | -19.35
CCCc1nnsc1C(=O)NCC1CCN(c2ncccn2)CC1 | 3.898
CCOc1ncccc1CNCc1c(C)nn(C)c1N(C)C | 97
CN1CCN(S(=O)(=O)c2cccc(S(=O)(=O)C3CCS(=O)(=O)C3)c2)CC1 (stereo not drawn) | 83.09
NC(=O)Nc1cccc(CNC(=O)CCCOCc2ccccc2)c1 | -14.12
CN(C)c1nc2c(c(=O)[nH]1)CCN(C(=O)c1cccc3nccnc13)C2 | 3.463
Cc1cc(C)n(Cc2cc(C(=O)N[C@H]3CCCCNC3=O)n[nH]2)n1 | 1.384
Cc1ccccc1NS(=O)(=O)c1ccc(C(=O)O)cc1F | 0.9629
Cc1cc(N2CCN(C(=O)c3cc(Cl)c[nH]3)CC2)nc(N)n1 | 3.543
COC(=O)CNc1ccc(-c2nc(Cc3ccc(OC)cc3)no2)cn1 | -28.16
CC1CCN(CCCNS(=O)(=O)Cc2ccccc2F)CC1 | -5.574
CC(SCC(=O)NC(N)=O)c1ccccc1F (stereo not drawn) | -3.716
CN(Cc1n[nH]c2c1CCC2)C(=O)c1cc(-c2cccn2C)n[nH]1 | 101.4
COc1ccc(OC)c(CN(C)c2ncc(S(N)(=O)=O)s2)c1 | -0.04358
O=C(Cn1cccnc1=O)NC(Cc1ccsc1)c1nccs1 (stereo not drawn) | 149.8
CN1CCCN(S(C)(=O)=O)c2cc(F)ccc21 | -11.53
CN(Cc1cnn(C)c1)Cc1nc(Cc2cccc(Cl)c2)no1 | 5.655

SMILES | Percent Effect [%]
CC(=O)N1CCCN(C(=O)NCCNc2cnccn2)CC1 | 106.7
CC(=O)N1CCC(c2n[nH]c3nccnc23)CC1 | 120.8
CCC(CO)N(Cc1ccco1)C(=O)c1sccc1NC(C)=O (stereo not drawn) | 21.44
Cc1ccc(CC(=O)N2CSCC2C(=O)N(C)Cc2ccco2)o1 (stereo not drawn) | 8.524
NC(=O)C1(CCCc2ccccn2)CCCN(c2ncccn2)C1 (stereo not drawn) | 87.14
O=C(C1CCOC1)N1C[C@H]2CN(Cc3cccc(F)c3)C(=O)[C@H]2C1 (stereo partly drawn) | 101.2
CC(=O)N1C[C@@H](F)[C@@H](OCc2nc3ccccc3o2)C1 | -12.47
COc1ncnc(N(C)C)c1NC(=O)Cc1cc(F)ccc1F | -32.31
CC(C)CN1CC[C@@H]2[C@@H]1CCN2S(=O)(=O)c1cccs1.O=C(O)C(F)(F)F | -11.08
Oc1cc(CN2CCC(O)(Cn3ccnc3)CC2)nc2ccc(F)cc12 | -18
CC(c1cccc(S(N)(=O)=O)c1)N(C)CCOC(C)(C)C (stereo not drawn) | 105.4
CCc1oc(C(=O)N2CC[C@H]3CC[C@@H](C2)N3)cc1CN(CC)CC | 112
COc1cccc(CCC2CCCN(C(=O)c3ccc(=O)n(C)n3)C2)c1 (stereo not drawn) | -50.16
Cc1ccc([C@@H]2CN(S(=O)(=O)c3cccs3)C[C@H]2N(C)C)cc1 | -8.469
Cc1ccc(NC(=O)CN(C)C(=O)c2ccc(-n3cccc3)nc2)nc1 | -2.8
O=C(NCc1cccnc1)N[C@H]1CC[C@@]2(CCC(=O)N2CC2CC2)CC1.O=C(O)C(F)(F)F | 109.8
CC(C)N1CC(C(=O)NCc2ccnc(-n3cccn3)c2)CC1=O (stereo not drawn) | -4.025
CN1N=C(C(=O)N2CCCC(CCc3ccccc3)C2)CCC1=O (stereo not drawn) | -44.22
Nc1nc2c(c(NC3CCCC3)n1)CCN(C(=O)C1CCOC1)CC2 (stereo not drawn) | 4.82
Cc1nn(C)c(N(C)C)c1CNC(C)c1cccnc1 (stereo not drawn) | 9.889
CCNC(c1ccc(C(C)C)cc1)c1cccnc1 (stereo not drawn) | 85.86
Cc1ccc(C(=O)N2CCC3(CC2)CN(CCN(C)C)C(=O)O3)c(F)c1 | 62.77
Cc1nnc([C@H]2CC[C@@H]3[C@@H](CCN3CC3CCOCC3)O2)o1 | -4.928
COc1ccc2[nH]c(CNc3cc(C4CCNCC4)nc(C)n3)cc2c1 | -0.5265
COc1ccc(CN2C[C@H]3CN(Cc4ccncc4)C(=O)[C@H]3C2)cc1.O=C(O)C(F)(F)F.O=C(O)C(F)(F)F | -3.011

SMILES | Percent Effect [%]
O=C(c1cccnc1O)N1CCC(COc2ccccc2)CC1 | -5.095
COc1cc(CN2CCCC(Nc3cccc(F)c3)C2)cc(OC)c1O (stereo not drawn) | 11.19
O=C(NCCNc1cnccn1)N1CCN(c2nccs2)CC1 | 115.8
O=C(c1ncn2c(C3CCN(CC4CC4)CC3)ccnc12)N1CCCC1 | -17.31
Cc1cccnc1CNc1cc(N2CCCC2CO)ncn1 (stereo not drawn) | -0.7119
c1ccc(C2CN(C3CC3)CC3(CCN(Cc4cscn4)CC3)C2)cc1 (stereo not drawn) | -14.1
Cc1cccc2cc(CN3CCC(O)(CN4CCCC4)CC3)c(=O)[nH]c12 | -13.98
Cc1cc(-c2nn(C)c(Cl)c2CN2Cc3ccccc3C(O)C2)no1 (stereo not drawn) | 9.326
COc1ccc(OC)c(NC(=O)c2nc3ccccc3n(C)c2=O)c1 | 10.54
Cc1cc(C2CCC2)nc(N2CCN(Cc3nccn3C)CC2)n1 | -10.5
CC(O)CN1CCN(C(=O)c2ccc(Cn3cccn3)cc2)CC1 (stereo not drawn) | 3.707
CCCc1nnsc1C(=O)N1CCN(CC(O)C2CC2)CC1.Cl (stereo not drawn) | -6.099
COCCN1C[C@@H]2CN(c3ncccn3)C[C@@H]2C1=O | 3.665
CN1CCN(CCCNC(=O)C2CCCCC2)CC1 | -13.83
O=C(O)c1cc(-n2cc3c(n2)CCC3)cc(S(=O)(=O)N2CCOCC2)c1 | -7.127
CCN1CC(C(=O)NCc2ccnc(-n3ccnc3C)c2)CC1=O (stereo not drawn) | 5.504
NC(=O)CN1CCCC(CCCc2ccccn2)(C(N)=O)C1 (stereo not drawn) | 100.4
CN(C)Cc1cnc(C2CCN(C(=O)c3cccc(F)c3)C2)[nH]1 (stereo not drawn) | 98.09
Cc1nc2c(c(=O)n1C)CN(C(=O)C1CCCN(C(N)=O)C1)C2 (stereo not drawn) | 11.31
COC[C@@H]1CC[C@H]2[C@H](CCN2C(=O)c2ccncc2F)O1.O=C(O)C(F)(F)F | -6.773
CCC1CN(Cc2ccccc2)CCN1Cc1nnc(C2CCC2)o1 (stereo not drawn) | 7.114
O=C(c1cccc(-n2cccn2)c1)N1CCCOC(Cn2cccn2)C1 (stereo not drawn) | 8.514
Cc1ccc(CNC(=O)N(C)Cc2ccc([S+](C)[O-])cc2)s1 (stereo not drawn) | -1.725
CCCN1C(=O)[C@@H]2[C@@H](CCN2C(=O)COC)N(Cc2cccs2)C1=O | 27.38
COc1ccc(CN2C[C@@H](F)[C@@H](OCc3nc4cnccc4[nH]3)C2)cn1 | -7.55

SMILES | Percent Effect [%]
O=C(NCc1ccccn1)[C@@]12CCO[C@@H]1CCN(c1ncccn1)C2 | 99.07
CC(=O)N1CCC2(CC1)CN(C(=O)c1ccc3c(c1)OCCO3)C2 | -18.73
COC(=O)N1CCCN(C(=O)c2cccc3cccnc23)CC1 | -4.967
Brc1ccc(CNCc2nnc3n2CCCCC3)s1.Cl | -9.966
C[C@H](O)CNc1cc(-c2ccccc2)ncn1 | 111.5
CCCn1cc(-c2cc(C(=O)N(C)C)c3ccc(C)cc3n2)cn1 | 103.4
c1ccc2c(NCC3(N4CCOCC4)CCSC3)ncnc2c1 (stereo not drawn) | -37.37
Cc1nc(-c2ccc(Cl)s2)sc1C(=O)O | 9.091
CNC(=O)CN1CCC(CN(C)Cc2ccc(C)cc2C)CC1 | 95.31
CC(C)S(=O)(=O)CC(=O)N1CCCC(n2ccnc2)C1 (stereo not drawn) | 0.06667
CC(C)C(NC(=O)Nc1cnn(CC(N)=O)c1)c1ccc(Cl)cc1 (stereo not drawn) | 4.509
CCN(CC)c1ccc(NC(=O)NCC2CCOC2)cn1 (stereo not drawn) | 10.55
CC(C)(C)c1nc(CN2CCCC2Cn2cncn2)no1 (stereo not drawn) | 86.44
COCc1nc(CN2CCOC(CN(C)c3cccnn3)C2)cs1 (stereo not drawn) | 6.806
Cc1nc(CNC2(C(=O)OC(C)(C)C)CCCC2)oc1C | -20.11
CCOC(=O)N(C)C1CCN(Cc2ccsc2)CC1 | -3.636
CN(CC(N)=O)Cc1ccc(F)cc1Cl | -24.21
COc1ccc(N2CCN(C(=O)OC(C)(C)C)C(C(=O)O)C2)cc1 (stereo not drawn) | 126.2
CC(C)CN1CCn2c(nc3cc(C(=O)NC(C)C)ccc32)C1 | 121.2
Cc1ncsc1CCN1CCC(N(C)Cc2ncc(C(C)C)o2)C1 (stereo not drawn) | -3.966
CCn1ncc2c1CCCC2NCc1cscn1 (stereo not drawn) | -5.451
CS(=O)(=O)N1CCc2c(nnn2CC2CC2)C1COCC1CC1 (stereo not drawn) | 9.145
COCc1ccccc1C(=O)N(C)Cc1ncc(C)c(OC)c1C | 29.72
